Measured values published in PubChem BioAssay (NCI).
About 79,000 compounds went through this panel and 15% of them were active in at least one assay; those are over-represented in the sample as a whole. Active and inactive are the calls of the source. Rule as the data show it: active = growth inhibition above about 70%; inactive = the rest.

Key:
[1] = NCI Yeast Anticancer Drug Screen. Data for the rad50 strain (AID 155);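 also: 0% = growth of vehicle-only cultures of the same strain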; conditions: S. cerevisiae rad50 strain growth inhibition; at 50.0 µM; active compounds read high
Outline: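 A DNA repair-deficient yeast mutant serves as the test organism; compound-induced growth inhibition is calculated against vehicle-treated cells.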

[2] = NCI Yeast Anticancer Drug Screen. Data for the mec2-1 strain (AID 157); conditions: S. cerevisiae mec2-1 strain, at 50.0 µM, active compounds read high
Outline: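 Vehicle-treated cultures served as reference for growth inhibition of compound-exposed mec2-1 yeast.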

[3] = NCI Yeast Anticancer Drug Screen. Data for the sgs1 mgt1 strain (AID 161);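 also: 0% = growth of cultures given vehicle only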; conditions: S. cerevisiae sgs1 mgt1 strain, at 50.0 µM, active compounds read high
Outline: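 Mutant yeast exposed to compound; growth scored against vehicle-only wells.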

[4] = NCI Yeast Anticancer Drug Screen. Data for the cln2 rad14 strain (AID 165);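 also: 0% = growth equal to vehicle treated cultures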; conditions: S. cerevisiae cln2 rad14 strain, at 50.0 µM, active compounds read high
Outline: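 Each compound was tested on cln2 rad14 yeast. Inhibition of growth was calculated against vehicle-exposed controls.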

[5] = NCI Yeast Anticancer Drug Screen. Data for the bub3 strain (AID 167); conditions: S. cerevisiae bub3 mutant strain, at 50.0 µM, active compounds read high
Outline: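 Inhibition values come from growth of compound-treated mutant yeast normalised to vehicle-treated controls.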

[6] = NCI Yeast Anticancer Drug Screen. Data for the mlh1 rad18 strain (AID 175); conditions: S. cerevisiae mlh1 rad18 strain growth inhibition; at 50.0 µM; active compounds read high
Outline: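 Vehicle-treated cultures served as the reference for growth inhibition in a yeast strain carrying DNA damage repair alterations exposed to each compound.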

Measured: growth inhibition

c1ccc(NCNC2Nc3ccccc3N2)cc1
inactive: [1] -25.9% | [2] -13.2% | [3] 12.3% | [4] -3.35% | [5] -20.6% | [6] 11.6%

CCOC(=O)C(C#N)CCC(C)=O (configuration not stated)
inactive: [1] -12.3% | [2] -11.1% | [3] 17.4% | [4] -24.4% | [5] -7.8% | [6] -28.6%

OCCCCCCCCCCCO
inactive: [1] 16.9% | [2] 2.3% | [3] 4.35% | [4] -15.5% | [5] 12.6% | [6] -19.9%

CC[N+](C)(CC)c1cccc(OC(=O)Nc2ccc(OC)cc2)c1
inactive: [1] 6% | [2] 5.25% | [3] 3.35% | [4] -5.7% | [5] 1.05% | [6] 14.3%

O=[N+]([O-])C(=C1NCCN1)C(Cl)=C(Cl)Cl
inactive: [1] -43% | [2] -27.9% | [3] 5.3% | [4] -18.6% | [5] -1.2% | [6] -26%

CS/N=C(\c1ccccc1)N(C)C
inactive: [1] -23.9% | [2] -4.05% | [3] -1.45% | [4] -25.1% | [5] -1.6% | [6] 3.35%

COc1cccc(Cc2cncc3c(O)c(OC)ccc23)c1O
inactive: [1] 2.3% | [2] -6.4% | [3] -8.05% | [4] 3% | [5] -1.9% | [6] 9.95%

O=C(O)c1ccc[n+](Cc2ccccc2)c1
inactive: [1] 4.9% | [2] 12.6% | [3] -5.15% | [4] -8.2% | [5] -5.95% | [6] 2.15%

CCOC(=O)c1ccc(NC(=O)Oc2ccc(C=O)cc2OC)cc1
inactive: [1] 5.7% | [2] 5.3% | [3] 7.85% | [4] 11% | [5] 20.1% | [6] 7.2%

CCCCCCC(C)Oc1ccccc1Cl (configuration not stated)
inactive: [1] 5.35% | [2] -11.5% | [3] 7.9% | [4] -23.9% | [5] 6.4% | [6] -20.6%

O=C(c1ccccc1)c1cc(Cl)ccc1N1C(=O)C=CC1=O
active: [1] 99.2% | [2] 99.7% | [3] 99.7% | [4] 99.2% | [5] 99% | [6] 99.5%

C=CCN(CC=C)CCNc1cc(C)nc(/N=C(\N)Nc2ccc(Cl)c(Cl)c2)n1
active: [1] 94.7% | [2] 94.2% | [3] 96.8% | [4] 87% | [5] 94.7% | [6] 97.9%

CCc1ccccc1NC(=O)NCC(C)C
inactive: [1] -7.65% | [2] -20.3% | [3] 5.85% | [4] -3.8% | [5] 2.7% | [6] -4.35%

O=C(Nc1cccc(C(=O)Nc2ccc(S(=O)(=O)O)c3cc(S(=O)(=O)O)cc(S(=O)(=O)O)c23)c1)Nc1cccc(C(=O)Nc2cccc3c(S(=O)(=O)O)c(S(=O)(=O)O)cc(S(=O)(=O)O)c23)c1
inactive: [1] -0.25% | [2] 7.2% | [3] 0.65% | [4] 47.9% | [5] 12.9% | [6] 13.7%

BrC1CCC(Br)CC1 (configuration not stated)
inactive: [1] 7.1% | [2] -11.1% | [3] -8.45% | [4] -12.9% | [5] -2.3% | [6] -9.7%

C[N+]1(C)C2Cc3ccccc3C1Cc1ccccc12
inactive: [1] -1.7% | [2] -11.6% | [3] 11.4% | [4] 10.4% | [5] 3.75% | [6] -57%

Cc1cccc(Cl)c1NC(=O)NCCCN1CCOCC1
inactive: [1] 2.8% | [2] -14.9% | [3] 6.2% | [4] 14.1% | [5] -1.75% | [6] 6.45%

COC(=O)c1cc(C(=O)O)c(=O)n2ccccc12
inactive: [1] 23% | [2] 50% | [3] 32.1% | [4] 53.2% | [5] 35.2% | [6] 41.5%

CCCCC(CC)OC(=O)c1cccc(C)c1 (configuration not stated)
inactive: [1] 9.15% | [2] 2.25% | [3] 17.8% | [4] -7.4% | [5] -0.05% | [6] 7.1%

CCN(CC)c1cccc2c1C1(O)CCC3(CC21)OCCCCO3 (configuration not stated)
inactive: [1] -33% | [2] -21.6% | [3] -57.3% | [4] -1.65% | [5] -45% | [6] -28.9%

C=CCOC(=O)OCCO
inactive: [1] 5.95% | [2] -0.55% | [3] -2.8% | [4] -34.5% | [5] -5.5% | [6] -15.9%

O=[N+]([O-])c1cccc(Cc2nc3ccccc3nc2-c2ccccc2)c1
inactive: [1] 34.9% | [2] 18.2% | [3] 13.7% | [4] 4.1% | [5] 48.6% | [6] 37.7%

CCC(=O)c1c2c(cc3ccccc13)CCCC2
inactive: [1] 11.7% | [2] -10.7% | [3] 7.3% | [4] 3.85% | [5] 38.2% | [6] 34%

Clc1ccc(C2OCCCO2)cc1
inactive: [1] -21.1% | [2] 7.8% | [3] -9.7% | [4] 10.2% | [5] -8.4% | [6] -1.65%

CCCCCCCCCCCCCCCCCCc1c(C)cc(C)cc1C
inactive: [1] 3.7% | [2] 23.2% | [3] 3.7% | [4] 33.3% | [5] 3.55% | [6] 4.3%

COc1ccc(CCNC(=O)Cc2cc(OCc3ccccc3)c(OC)cc2[N+](=O)[O-])cc1OC
inactive: [1] 36.1% | [2] 8.4% | [3] 25.5% | [4] 0.8% | [5] -4.2% | [6] 6.9%

O=[N+]([O-])c1ccc(OS(=O)(=O)O)cc1
inactive: [1] 17.8% | [2] 4.45% | [3] 20.5% | [4] -9.85% | [5] -4.1% | [6] 8.55%

COc1ccc2c(c1)c(CO)c(CO)c[n+]2[O-]
inactive: [1] 11.7% | [2] 3.1% | [3] 16% | [4] 2.75% | [5] 11.8% | [6] 6.15%

COc1cc(S(=O)(=O)O)ccc1N=N/C(=N\Nc1ccc(S(=O)(=O)O)cc1OC)C(N)=O
inactive: [1] -42.1% | [2] 5.55% | [3] 8.9% | [4] 18.6% | [5] -1.95% | [6] 7.7%

O=C(O)CCC1(c2ccccc2)CCCCC1
inactive: [1] 6.1% | [2] 13.9% | [3] 11.6% | [4] 10.2% | [5] 47.7% | [6] -0.9%

CC(C)=C1C(=O)C[C@]2(C)C[C@H]3/C(=C(/C)CCC12)CC[C@@]3(C)O (some centres not stated)
inactive: [1] 46.5% | [2] -1.25% | [3] 2% | [4] 28.6% | [5] -6.05% | [6] -8.4%

CCOc1ccccc1NC(=O)c1c(Br)c(Br)c(Br)c(Br)c1C(=O)O
inactive: [1] 5.6% | [2] -16.8% | [3] -1.8% | [4] -4.15% | [5] 6.05% | [6] -17.6%

Cc1ccc(-c2cs/c(=N\N=C3/CSC(=O)N3Cc3ccccc3)n2-c2ccccc2)cc1
inactive: [1] 41.1% | [2] 22.8% | [3] 12.1% | [4] 0.35% | [5] -2.55% | [6] 40.4%

O=CCCC1CCCCC1
inactive: [1] 4.75% | [2] 1.5% | [3] -4.55% | [4] -17.4% | [5] 13.1% | [6] -5.7%

CC(=O)CSCc1ccccn1
inactive: [1] 5.05% | [2] 15% | [3] -18.6% | [4] 10.2% | [5] 22.6% | [6] -1.9%

O=S(=O)(O)CO
inactive: [1] 16.9% | [2] 4.6% | [3] 26% | [4] 7.35% | [5] -7.7% | [6] 20.4%

Cc1ccc(C(C)C)cc1OC(=O)NC1CCCCC1
inactive: [1] -4% | [2] 9.3% | [3] 9.9% | [4] -13.2% | [5] -23.4% | [6] -0.6%

COC1C(/C=C/C(C)=O)OC2OC(C)(C)OC21 (configuration not stated)
inactive: [1] 1.7% | [2] 1.35% | [3] 3.85% | [4] -9.45% | [5] 2.3% | [6] -1.55%

C=C1CC/C=C(\C)C(=O)C(O)C2C1CC2(C)C (configuration not stated)
inactive: [1] 14.9% | [2] -13.7% | [3] 67.2% | [4] 16.4% | [5] 23.9%
active: [6] 78.8%

O=C(COc1ccc(Cl)cc1)Nc1cccc([N+](=O)[O-])c1
inactive: [1] 2.55% | [2] 17.1% | [3] 2.45% | [4] -5.7% | [5] 18.9% | [6] 6.7%

CCCCOC(=O)c1cc(/C=C\c2ccccc2)on1
inactive: [1] -12.9% | [2] -2.45% | [3] 3.1% | [4] -69.6% | [5] 30.6% | [6] 9.25%

N#CCC(CC#N)C(c1cccc2ccccc12)c1cccc2ccccc12
inactive: [1] 9.85% | [2] -2.45% | [3] -3.85% | [4] 3.25% | [5] 18.7% | [6] -1.7%
